{"source": "PubChem BioAssay AID778", "about": "(Sanford-Burnham Center for Chemical Genomics, 2007)", "note": "The whole screen tested about 96,000 compounds, of which about 20,000 (21%) were called active. These entries were drawn from the full list. A number with no mark means an inactive call.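 The calls were made as follows: active = CYP2C19 inhibition above a set limit at 5 µM in the primary screen (cut at about 50% in these data); inactive = the rest.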"}
{"target": "Cytochrome P450 2C19 (Homo sapiens) (UniProt P33261)", "sequence (P33261 whole entry, looked up)": "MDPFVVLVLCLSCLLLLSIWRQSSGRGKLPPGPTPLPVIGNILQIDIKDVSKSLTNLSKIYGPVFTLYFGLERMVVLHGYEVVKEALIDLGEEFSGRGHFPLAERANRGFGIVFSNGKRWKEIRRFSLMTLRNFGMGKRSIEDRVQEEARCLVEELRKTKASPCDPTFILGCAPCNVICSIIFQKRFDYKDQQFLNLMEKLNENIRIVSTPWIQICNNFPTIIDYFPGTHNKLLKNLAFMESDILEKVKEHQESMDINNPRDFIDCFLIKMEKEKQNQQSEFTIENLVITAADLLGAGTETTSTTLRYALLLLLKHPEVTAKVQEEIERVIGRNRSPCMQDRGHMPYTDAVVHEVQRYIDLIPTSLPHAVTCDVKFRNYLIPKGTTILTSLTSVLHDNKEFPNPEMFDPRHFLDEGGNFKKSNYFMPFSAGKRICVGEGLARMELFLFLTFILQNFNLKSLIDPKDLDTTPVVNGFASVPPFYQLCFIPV", "assay": "blockers of cytochrome P450 2C19 activity – biochemical, luminescence, ADME assay, primary screen (AID 778);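 also: plate controls were negative control wells for no effect and 2.5 mM tranylcypromine positive control for full effect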", "conditions": "CYP2C19 Supersomes, luciferin-H EGE luminescence, 30 min; at 5 µM; hits give high values"}
{"smiles": "CCC(=O)Nc1nc(OC)cc(OC)n1", "inhibition": "2.1%"}
{"smiles": "O=C(CSc1nc2cc3c(cc2c(=O)n1CCC1=CCCCC1)OCO3)NCc1ccco1", "inhibition": "7.2%"}
{"smiles": "COc1nc(NCc2ccc(Cl)cc2)nc(OC)n1", "inhibition": "58.5% (active)"}
{"smiles": "CCOC(=O)c1nnn(-c2nc(OC)nc(N(C)C)n2)c1-c1ccccc1", "inhibition": "27.7%"}
{"smiles": "CCOC(=O)C1(S(=O)(=O)c2ccc(Cl)cc2)CCN(Cc2ccccc2)CC1", "inhibition": "42.5%"}
{"smiles": "CC1(C)N=C(c2ccccn2)C(C)(C)N1O", "inhibition": "29.9%"}
{"smiles": "Cc1ccc(S(=O)(=O)NCc2csc(C)n2)c(C)c1", "inhibition": "13.3%"}
{"smiles": "COc1ccc(Nc2ncc(C(=O)N3CCN(c4ccccc4OC)CC3)c3ccccc23)cc1", "inhibition": "51.6% (active)"}
{"smiles": "COc1ccccc1C1C2=C(COC2=O)Nc2cc3c(cc21)OCO3", "note": "(stereo not drawn)", "inhibition": "91.7% (active)"}
{"smiles": "CCN1CCN(c2ccc([N+](=O)[O-])cc2C(=O)c2ccc(Cl)cc2)CC1", "inhibition": "5.8%"}
{"smiles": "Cc1cc(=O)oc2ccc(OCC(=O)O)cc12", "inhibition": "3.3%"}
{"smiles": "CC1Cc2ccccc2N1C(=O)CSc1nc2ccccc2o1", "note": "(stereo not drawn)", "inhibition": "76.8% (active)"}
{"smiles": "CC(C)CNC(=O)c1cc(-c2ccc(Br)cc2)on1", "inhibition": "-6.3%"}
{"smiles": "CC(C)c1ccc(OCC(O)Cn2cnc3ccccc32)cc1", "note": "(stereo not drawn)", "inhibition": "7.2%"}
{"smiles": "Clc1ccc(-c2nnc(-c3ccccc3)nc2N2CCSCC2)cc1", "inhibition": "72% (active)"}
{"smiles": "CCC1(C)Cc2c(sc3[nH]c(=S)n(Cc4ccccc4)c(=O)c23)CO1", "note": "(stereo not drawn)", "inhibition": "9.8%"}
{"smiles": "O=C(NCCSc1ccccc1)c1ccco1", "inhibition": "21.8%"}
{"smiles": "Cc1oc(-c2ccccc2F)nc1CS(=O)(=O)CC(=O)NCCCN(C)C1CCCCC1", "inhibition": "-10.6%"}
{"smiles": "Cc1cc(N2CCN(S(=O)(=O)c3ccc(C)c(C)c3)CC2)c2ccccc2n1", "inhibition": "95.8% (active)"}
{"smiles": "CCN(CC)c1ccc2oc(=O)c(C)nc2c1", "inhibition": "18.7%"}
{"smiles": "COc1cccc(N(CC(=O)Nc2cccc(N(C)S(C)(=O)=O)c2)S(C)(=O)=O)c1", "inhibition": "35.8%"}
{"smiles": "COC(=O)c1cc(C(=O)CSc2nc(C)cc(C)n2)ccc1O", "inhibition": "23.3%"}
{"smiles": "Cc1cc2c(c(=O)n1Cc1ccco1)C(c1ccccc1)C(C#N)=C(N)O2", "note": "(stereo not drawn)", "inhibition": "21.9%"}
{"smiles": "CCOC(=O)C1CCCN(C(=O)CN(c2ccc(OC)cc2)S(=O)(=O)c2c(C)noc2C)C1", "note": "(stereo not drawn)", "inhibition": "12.3%"}
{"smiles": "Cn1c(=O)cc(OCCCC(=O)N2CCN(Cc3ccc4c(c3)OCO4)CC2)c2ccccc21", "inhibition": "36.7%"}
{"smiles": "COC(=O)c1ccc(N(CC(=O)NC2CCCC2)C(=O)CNC(=O)c2ccco2)cc1", "inhibition": "-6.6%"}
{"smiles": "O=c1c2cc3c(=O)n(CC4CCCO4)c(=O)c3cc2c(=O)n1CC1CCCO1", "note": "(stereo not drawn)", "inhibition": "0.8%"}
{"smiles": "Cc1ccc(S(=O)(=O)Nc2nc3ccccc3nc2N2CCc3ccccc3C2)cc1", "inhibition": "40.6%"}
{"smiles": "COc1ccccc1N(C)S(=O)(=O)c1ccc(C(=O)N2CCC(C(N)=O)CC2)cc1", "inhibition": "8.7%"}
{"smiles": "CCCCOC(=O)c1[nH]c(C)c(C(=O)OC)c1C", "inhibition": "81.6% (active)"}
{"smiles": "CC1CN(c2cc(=O)n(Cc3ccc(F)cc3)c(=O)[nH]2)CC(C)O1", "note": "(stereo not drawn)", "inhibition": "-11%"}
{"smiles": "CCOC(=O)CSc1nnc(NC(=O)c2cccc(S(=O)(=O)N3CCCCC3)c2)s1", "inhibition": "7.4%"}
{"smiles": "COc1ccc(C)cc1S(=O)(=O)NCCc1ccccc1", "inhibition": "54.1% (active)"}
{"smiles": "COC(=O)c1ccc(COC(=O)c2c(C)nn(Cc3ccccc3Cl)c2Cl)o1", "inhibition": "90.5% (active)"}
{"smiles": "O=C(NCCCCCCNC(=O)NCc1ccco1)NCc1ccco1", "inhibition": "-12.7%"}
{"smiles": "Cc1cc(=O)n(C)c(=O)n1CCCNc1ccccc1", "inhibition": "18.5%"}
{"smiles": "CN(C)c1nc(N)nc(CSc2nnnn2-c2cccc3ccccc23)n1", "inhibition": "24.3%"}
{"smiles": "CN1c2ccccc2-c2nc3ccccc3n2C1c1ccco1", "note": "(stereo not drawn)", "inhibition": "14.2%"}
{"smiles": "Cc1[nH]c2ccccc2c1C(=O)CSCC(=O)O", "inhibition": "0.7%"}
{"smiles": "CN1CCc2c(sc3c2c(NCc2ccco2)nc2nnnn23)C1", "inhibition": "37.8%"}
{"smiles": "Cc1ccccc1C(=O)NCCN=C1NS(=O)(=O)c2ccccc21", "inhibition": "11.7%"}
{"smiles": "S=c1[nH]nc(-c2ccco2)n1/N=C/c1ccc(Br)s1", "inhibition": "-11.6%"}
{"smiles": "CCOC(=O)N1CCN(C(c2cccnc2)c2ccc3cccnc3c2O)CC1", "note": "(stereo not drawn)", "inhibition": "48%"}
{"smiles": "COC(=O)Cc1csc(Nc2c(C)n(C)n(-c3ccccc3)c2=O)n1", "inhibition": "-4.9%"}
{"smiles": "ONC(=Nc1ccccc1)c1ccccc1Cl", "inhibition": "32.8%"}
{"smiles": "COC(=O)c1ccc(NC(=O)C(C)N2C(=O)c3ccccc3C2=O)cc1", "note": "(stereo not drawn)", "inhibition": "11.8%"}
{"smiles": "CCOc1ccc(CCNC(=O)C(CC)n2nc(C)n3c(cc4sccc43)c2=O)cc1OCC", "note": "(stereo not drawn)", "inhibition": "57.8% (active)"}
{"smiles": "CCCCNc1ccc(C(=O)Nc2cccc(C)n2)cc1[N+](=O)[O-]", "inhibition": "-3%"}
{"smiles": "COc1ccc(CCNC(=O)C2CCCN(Cc3nc(-c4cccc(Cl)c4)oc3C)C2)cc1OC", "note": "(stereo not drawn)", "inhibition": "87.1% (active)"}
{"smiles": "CC(C(=O)Nc1ccc(F)c(F)c1F)N1CCCCCC1", "note": "(stereo not drawn)", "inhibition": "64.6% (active)"}
{"smiles": "CCOC(=O)N1CCN(S(=O)(=O)c2cc3c(cc2C)NC(=O)CO3)CC1", "inhibition": "12.1%"}
{"smiles": "CSC1=NCCN1C(=O)c1ccc(S(=O)(=O)N2CCOCC2)cc1", "inhibition": "13.3%"}
{"smiles": "CCC(Sc1nncn1C)C(=O)Nc1nnc(-c2ccc(Cl)cc2)s1", "note": "(stereo not drawn)", "inhibition": "17.4%"}
{"smiles": "COc1ccc(-c2c(C(C)=O)c(C)nc3sc4c(=O)n(-c5ccc(C)cc5)nnc4c23)cc1", "inhibition": "21.7%"}
{"smiles": "Cc1ccc(-c2noc(CC(c3ccccc3)c3ccccc3)n2)cc1", "inhibition": "19.9%"}
{"smiles": "COc1ccc(Cl)cc1NC(=O)c1oc(C)nc1C", "inhibition": "-9%"}
{"smiles": "CCc1nnc(NC(=O)c2cccs2)s1", "inhibition": "14.6%"}
{"smiles": "Cc1cc(-c2cccs2)nc(-n2cccc2)n1", "inhibition": "4.9%"}
{"smiles": "COc1c(C(=O)N2CCCC2)ccc2ccccc12", "inhibition": "53% (active)"}
{"smiles": "CCOC(=O)CSc1nnc(-c2ccco2)n1C", "inhibition": "-5.6%"}
{"smiles": "Cc1nn(CC(=O)Nc2ccc3c(c2)nc(CN2CCCCC2)n3C)c(=O)c2ccccc12", "inhibition": "10.5%"}
{"smiles": "C=CC[n+]1c(-c2ccc(C)cc2)csc1NNC(=O)Nc1ccccc1", "inhibition": "18%"}
{"smiles": "COc1ccc(OC)c(NC(=O)CSc2nc3cccnc3n2C)c1", "inhibition": "40.2%"}
{"smiles": "COc1ccccc1CNCc1cccs1", "inhibition": "31.8%"}
{"smiles": "Cc1ccc(SCC(=O)c2cc(C)c(OC(=S)N(C)C)c(C)c2)cc1", "inhibition": "66.7% (active)"}
{"smiles": "CN(C)c1nc2n(c(=O)n1)CCO2", "inhibition": "-6%"}
{"smiles": "O=C(c1ccccc1)C(Cn1cncn1)C(Sc1ccccc1)c1ccccc1", "note": "(stereo not drawn)", "inhibition": "99.3% (active)"}
{"smiles": "CCOC(=O)c1nn(-c2cccc(C)c2)cc1C(=O)c1ccccc1", "inhibition": "75.3% (active)"}
{"smiles": "COc1cc(C(=O)Nc2oc(-c3ccccc3)c(-c3ccccc3)c2C#N)cc(OC)c1OC", "inhibition": "27.1%"}
{"smiles": "OC(C#CCN1CCOCC1)(c1ccccc1)C1CCCCC1", "note": "(stereo not drawn)", "inhibition": "36.7%"}
{"smiles": "CC1=C(C(N)=O)C(c2sccc2C)n2nnnc2N1", "note": "(stereo not drawn)", "inhibition": "7.6%"}
{"smiles": "CSCc1cc(N(C)C)nc(SCc2ccc(Cl)cc2Cl)n1", "inhibition": "40.2%"}
{"smiles": "CCc1ccc(NC(=O)CSc2nc3ccccc3c(=O)n2CCN2CCOCC2)cc1", "inhibition": "34.4%"}
{"smiles": "Cc1noc(C)c1COC(=O)Cn1c(C)nc2ccccc21", "inhibition": "17.3%"}
{"smiles": "C=CCNC(=O)CSc1nc2sc(C)c(C)c2c(=O)[nH]1", "inhibition": "14.3%"}
{"smiles": "CCc1ccccc1NC(=O)CSc1nnc([C@@H](NC(=O)OC(C)(C)C)C(C)CC)o1", "note": "(stereo partly drawn)", "inhibition": "59.4% (active)"}
{"smiles": "CC(C)(O)C#Cc1ccc(C(=O)N2CCC(C(N)=O)(N3CCCCC3)CC2)cc1", "inhibition": "14.8%"}
{"smiles": "O=C(Nc1ccc2c(c1)OCCO2)c1cnccn1", "inhibition": "14.5%"}
{"smiles": "CCOc1ccc(NC(=O)CSc2nc3c(c(=O)n2-c2ccccc2OC)SCC3)cc1", "inhibition": "37.5%"}
{"smiles": "CC(C)Oc1ccc(CCc2n[nH]c(=S)n2Cc2ccccc2)cc1", "inhibition": "16.7%"}
{"smiles": "COC(=O)c1ccccc1NC(=O)CSc1ccccn1", "inhibition": "26.9%"}
{"smiles": "O=C1Cc2ccccc2Sc2ccc(Cl)cc21", "inhibition": "58.3% (active)"}
{"smiles": "CC12C(=O)N(n3cnnc3)C(=O)C1C1C=CC2C1", "note": "(stereo not drawn)", "inhibition": "-13.7%"}
{"smiles": "COc1ccc(C(=S)Nc2ccccc2)cc1", "inhibition": "65.2% (active)"}
{"smiles": "O=C(NCc1cccs1)C1CCN(S(=O)(=O)c2ccc3c(c2)OCCO3)CC1", "inhibition": "17.6%"}
{"smiles": "CC1CCCCC1NC(=O)CSc1nnc(N)s1", "note": "(stereo not drawn)", "inhibition": "4%"}
{"smiles": "O=C(c1ccccc1)c1cccn1CC(=O)N1CCN(c2ccc(F)cc2)CC1", "inhibition": "33.3%"}
{"smiles": "O=C(CSc1ccc(/C=N/NC(=O)c2cccc(F)c2)o1)Nc1ccccc1", "inhibition": "17.1%"}
{"smiles": "Cc1ccc(C(=O)NCC2CCCO2)o1", "note": "(stereo not drawn)", "inhibition": "-1.3%"}
{"smiles": "C(=N\\n1cnnc1)/c1cccnc1", "inhibition": "-5.3%"}
{"smiles": "O=C(CNC(=O)c1cc2c(s1)CCC2)Nc1ccccc1Br", "inhibition": "7%"}
{"smiles": "C=CCSc1nc(Cc2ccc(Cl)cc2)nc2ccccc12", "inhibition": "0%"}
{"smiles": "C=CCn1c(COc2ccccc2)nnc1SCC(=O)NCC(=O)OCC", "inhibition": "-8.4%"}
{"smiles": "Cc1ccc(CCN2CC(C(=O)O)CC2=O)cc1", "note": "(stereo not drawn)", "inhibition": "-0.5%"}
{"smiles": "CCOCCOCCC(C(=O)O)P(=O)(c1ccccc1)c1ccccc1", "note": "(stereo not drawn)", "inhibition": "-2.4%"}
{"smiles": "COc1ccc(-c2cc(C(=O)NCc3ccco3)no2)cc1OC", "inhibition": "-19.3%"}
{"smiles": "O=C(Nc1ccc2c(c1)CCC2)c1cccc(S(=O)(=O)N2CCN(c3ccc(F)cc3)CC2)c1", "inhibition": "26%"}
{"smiles": "O=C(Nc1ccc(Cl)cc1)OCc1cc(-c2ccccc2)on1", "inhibition": "76.4% (active)"}
